Here are results for 62 compounds from PubChem BioAssay AID1259374 (The Scripps Research Institute Molecular Screening Center, 2018).

Structures are written as SMILES. The whole screen tested about 650,000 compounds, of which about 5,900 (0.91%) were called active. What follows is part of a selection rich in actives, with near analogues and random picks from the rest. Unmarked numbers belong to inactive results. No stated cut-off is given here; in the data, active means inhibition above about 50%; inactive means the rest.

Chain of Microphthalmia-associated transcription factor (Homo sapiens) (O75030 whole entry, looked up): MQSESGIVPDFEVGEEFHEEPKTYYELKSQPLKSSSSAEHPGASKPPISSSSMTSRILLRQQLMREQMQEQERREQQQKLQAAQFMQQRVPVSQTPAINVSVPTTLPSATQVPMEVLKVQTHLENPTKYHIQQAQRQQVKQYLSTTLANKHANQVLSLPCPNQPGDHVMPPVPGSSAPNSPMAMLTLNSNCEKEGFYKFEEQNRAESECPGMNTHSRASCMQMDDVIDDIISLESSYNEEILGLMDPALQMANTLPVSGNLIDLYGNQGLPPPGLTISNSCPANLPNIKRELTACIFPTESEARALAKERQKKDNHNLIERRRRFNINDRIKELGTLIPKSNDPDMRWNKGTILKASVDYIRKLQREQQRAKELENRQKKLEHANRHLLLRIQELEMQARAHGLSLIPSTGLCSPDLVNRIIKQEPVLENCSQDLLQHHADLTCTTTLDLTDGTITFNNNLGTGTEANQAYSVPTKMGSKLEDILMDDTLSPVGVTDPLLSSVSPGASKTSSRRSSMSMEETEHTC

The assay concerns the target Microphthalmia-associated transcription factor (Homo sapiens) (UniProt O75030). Description: MITF inhibitors, primary screen, biochemical, AlphaScreen, human (AID 1259374).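 Further: 0% = vehicle wells with protein.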 The conditions noted are these: AlphaScreen MITF homodimerization, bead proximity signal; at 2.6 µM; active compounds read high. In general terms: In Alpha technology, singlet oxygen from a donor bead excites a nearby acceptor bead.
As for `OC1(Cc2ccccc2)CCN(Cc2ccncc2)CC1`, the inhibition was 1.54%.

`COc1cccc(CN2CCN(CCOCCO)CC2)c1OC`: the inhibition is -6.67%.

As to `Cc1ccc(NC(=O)Cn2c(=O)[nH]n(-c3ccccc3)c2=O)cc1C`, the inhibition was -10.5%.

In the case of `O=C(c1ccc(NC(=S)NCc2ccc(F)cc2)cc1)N1CCCC1`, the inhibition is 22.4%.

On to `COc1ccccc1C(=O)NCC(c1ccc2c(c1)CCCN2C)N1CCOCC1` (configuration not stated), for which the inhibition was -1.79%.

`COc1ccccc1NC(=O)Cn1cnc2sc(C(=O)O)c(C)c2c1=O`: the inhibition is -5%.

With `CCOc1cccc(/C=N/NC(=S)NCCN2CCOCC2)c1O`, the inhibition was 63.2% (active).

With `COc1ccccc1NC(=O)N1CCC(CO)(Cc2ccccc2Cl)CC1`, the inhibition is -1.19%.

With `COc1ccc(OC)c(CN2CCN(C3CCCCCC3)CC2)c1`, the inhibition was 49.2%.

For `COc1cc(/C=N/n2c(-c3ccncc3)n[nH]c2=S)cc(OC)c1OC(C)=O`, the inhibition was 6.48%.

`C=CCc1ccccc1OCCN1CCNCC1`: the inhibition is 26.5%.

Take `CC(NC(=O)CN(C)S(=O)(=O)c1cccs1)c1ccccc1` (configuration not stated): the inhibition was -11.7%.

As for `COC(=O)C1=C(O)/C(=C\c2ccccc2C(F)(F)F)N=C1C`, the inhibition is 1.73%.

For `O=c1c2ccccc2nc(-c2ccc(Cl)cc2)n1CCCCOc1ccccc1F`, the inhibition was -6.63%.

For the compound `CCN(CC)c1ccc(NC(=O)c2ccc(OC)cc2)c(C)c1`, the inhibition was -6.58%.

With `C=CCn1c(C)c(/C=c2/sc3n(c2=O)C(c2ccc(OC)c(Br)c2)C(C(=O)OCC)=C(C)N=3)c2ccccc21` (configuration not stated), the inhibition is -0.97%.

Turning to `CCOc1cc(CN2CCN(Cc3ccccn3)CC2)ccc1OC`, the inhibition was 62.3% (active).

Turning to `Cc1ccccc1-n1c(SCC(=O)Nc2ccc(C(N)=O)cc2)nnc1-c1ccncc1`, the inhibition was 24.8%.

As to `c1cc2c(cc1CN1CCN(C3CCCC3)CC1)OCO2`, the inhibition was 62.8% (active).

With `COc1ccc(OCCn2ccnc2C)cc1`, the inhibition was 57.2% (active).

With `COc1ccccc1/C=C1\SC(=S)N(CCC(=O)Nc2nc(C)cs2)C1=O`, the inhibition was 13.4%.

Take `O=C1CCc2ccc(OCc3ccccc3F)cc21`: the inhibition is 12.2%.

Turning to `Cc1c(Cl)cccc1NC(=S)NCC(c1cccnc1)N1CCOCC1` (configuration not stated), the inhibition is 7.47%.

With `CC(C)n1cnc2c(NCc3ccccc3)nc(Nc3ccncn3)nc21`, the inhibition is 10%.

Take `CC(C)N1CCN(C(=O)CC2(c3ccccc3)CC(=O)N(CCc3ccccn3)C2=O)CC1` (configuration not stated): the inhibition is 18.7%.

`Cc1cnc(C)c(-c2ccc3c(c2)CC(CNC(=O)/C=C/c2cccc(F)c2F)O3)n1` (configuration not stated): the inhibition is 10.3%.

`Cc1ccc(C2/C(=C(/O)c3ccc(Cl)cc3)C(=O)C(=O)N2CCN(C)C)cc1` (configuration not stated): the inhibition is -18.6%.

Take `OCCOCCN1CCN(Cc2ccc(Cl)cc2)CC1`: the inhibition is 82.7% (active).

Regarding `c1ccc(CC2CCN(c3nc4ccccc4n4cnnc34)CC2)cc1`, the inhibition was -0.95%.

Regarding `CC(C)CCCN1CCC(N2CCN(Cc3ccc4c(c3)OCO4)CC2)CCC1=O` (configuration not stated), the inhibition is -10.8%.

As to `CCN(CC)CCN1CCN(c2ncc(-c3ccccc3)n3ccnc23)CC1`, the inhibition was 8.61%.

Take `O=C(CNC1CCCC1)Nc1ccc(N2CCCC2)cc1`: the inhibition was 6.86%.

Regarding `CN(C)c1cccc(Nc2nccn3c(-c4cccc(Cl)c4)cnc23)c1`, the inhibition was -23.8%.

As to `OCCN1CCN(C(c2ccc(F)cc2)c2ccc3cccnc3c2O)CC1` (configuration not stated), the inhibition is 50.6% (active).

Regarding `CCCCC(=O)NC(c1ccc(OC)cc1)c1cc([N+](=O)[O-])c2cccnc2c1O` (configuration not stated), the inhibition is 18.8%.

In the case of `N#C/C(=C/c1ccc(-c2ccc3c(c2)C(=O)NC3=O)o1)C(=O)O`, the inhibition is 54.7% (active).

In the case of `COc1ccccc1/C=C(/C#N)c1nc2ccccc2[nH]1`, the inhibition is 11.1%.

For `CCN(CC)CCN(CC)Cc1c(F)cccc1F`, the inhibition was 6.2%.

As for `CCOC(=O)C1CCN(c2nc(-c3cccc(C)c3)nc3ccccc23)CC1`, the inhibition is 0.58%.

As to `O=C(O)c1ccc(/C=N/Nc2ccc3ccccc3n2)cc1`, the inhibition was 10.5%.

`OCCC1CN(Cc2ccc(F)c(F)c2)CCN1C1CCCC1` (configuration not stated): the inhibition is -7.36%.

On to `Cc1ccc2c(=O)c(CN3CCN(C)CC3)c(C)[nH]c2c1C`, for which the inhibition was 10%.

Take `COc1cc(C(=O)N/C(=C/c2ccc3c(c2)OCO3)C(=O)NCC(=O)O)cc(OC)c1OC`: the inhibition is -4.22%.

In the case of `COc1ccc(COCC(O)CNCC(C)(C)CN(C)C)cc1OC` (configuration not stated), the inhibition is 69.4% (active).

As to `c1ccc(Oc2cccc(OCCCCn3cncn3)c2)cc1`, the inhibition was 73.8% (active).

For `N#C/C(=C\c1ccc(-c2ccc(F)cc2)o1)C(=O)O`, the inhibition was 9.25%.

`CCOC(=O)C(C)Oc1cccc2c(=O)n(CC(=O)Nc3ccc(C)c(Cl)c3)ccc12` (configuration not stated): the inhibition is -3.54%.

For the compound `CCOc1ccccc1N1CCN(Cc2cc(OC)c(O)c([N+](=O)[O-])c2)CC1`, the inhibition was 55.2% (active).

Regarding `CCCCN(CC)C(=O)c1c[nH]c2ccc(S(=O)(=O)N(C)c3ccc(CC)cc3)cc2c1=O`, the inhibition was 1.47%.

On to `CCOc1ccc(CN2CCCC(C(=O)N(C)Cc3ccccc3)C2)cc1` (configuration not stated), for which the inhibition was 45.6%.

Turning to `COCCn1c(SCC(=O)Nc2c(C)cc(C)cc2C)nc2c(c1=O)SCC2`, the inhibition is 1.88%.

For the compound `COc1cc2nc(CN3CCN(c4ccccc4OC)CC3)[nH]c(=O)c2cc1OC`, the inhibition is 4.45%.

With `COc1cc(CN2CCN(C(=O)c3cc(OC)c(OC)c(OC)c3)CC2)cc(OC)c1O`, the inhibition is -11%.

In the case of `COc1cc(C(=O)Nc2cnc(NC(=O)c3ccccc3)cc2C)cc(OC)c1OC`, the inhibition was 12.9%.

In the case of `CC(=O)NC1(c2ccccc2)CCN(C(=O)N(c2ccccc2)c2ccccc2)CC1`, the inhibition is -5.46%.

As for `O=C(O)CN1C(=O)/C(=C/c2cccc([N+](=O)[O-])c2)SC1=S`, the inhibition is 4.75%.

Consider `CC(C)Oc1ccccc1/C=C(\C#N)C(=O)Nc1ccccc1`, for which the inhibition was -0.06%.

For the compound `O=S(=O)(/C=C/c1ccccc1)N1CCN(CCc2ccncc2)CC1`, the inhibition is 3.78%.

On to `CCC(C)NCCOCCOc1c(OC)cccc1OC` (configuration not stated), for which the inhibition was 17.3%.

Take `O=[N+]([O-])c1ccccc1CN1CCN(Cc2ccccc2C(F)(F)F)CC1`: the inhibition was 67.3% (active).

In the case of `CC(C)[C@@H](C(=O)OCC(=O)Nc1cccnc1Cl)N1C(=O)c2ccccc2C1=O`, the inhibition is -1.46%.

Regarding `COc1ccc(/C=C/C(=O)NCc2ccccc2OC)cc1`, the inhibition was -9.24%.

As usually defined, the inhibition is the relative decrease from the control value, in per cent.
